Results filed as inconclusive are left out. The source made the active and inactive calls. The calls were made as follows, unless noted: active = hit-call score of the fitted dose curve at least 0.9, where 1 is the maximum; inactive = score below 0.9.
How the values were obtained:
[1] = ACEA_ER_80hr: ACEA Biosciences xCELLigence Real-Time Cell Analysis on Estrogen Receptor Agonism for Proliferation (AID 2282667; active = hit-call score of the fitted dose curve at least 0.9, where 1 is the maximum); conditions: T47D proliferation, impedance (xCELLigence), 80 h
In short: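 T-47D cells monitored by electrical impedance (xCELLigence) with compound present throughout; 80 h timepoint, positive-direction fitting versus DMSO. Eight-point 1:4 dilutions from 100 uM final, duplicate plates.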

[2] = ATG_CRE_CIS: Attagene CIS-FACTORIAL HepG2 Assay for human cAMP Responsive Element (CRE) binding protein 3 (AID 2282926); conditions: HepG2 CRE cis-reporter, Attagene multiplexed mRNA; actives raise or lower the signal
In short: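 Induced reporter mRNA from a CRE cis element, measured in HepG2 among many multiplexed units at 24 h. Detection used RT-PCR plus capillary electrophoresis of fluorescent fragments; DMSO served as negative control.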

[3] = molecular target: CCAAT/enhancer-binding protein beta (Homo sapiens) (UniProt P17676); test: ATG_C_EBP_CIS: Attagene CIS-FACTORIAL HepG2 Assay for human CCAAT/Enhancer Binding Protein (C/EBP) beta (AID 2282927); conditions: HepG2 Attagene cis-factorial transcription factor reporter; actives raise or lower the signal
In short: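 RT-PCR/capillary electrophoresis fluorescence of reporter mRNA, 24 h post-dose, in HepG2 cells carrying transfected cis-promoter reporter units. Bidirectional curve fitting against DMSO baseline captures gain or loss of signal.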

[4] = ATG_CMV_CIS: Attagene CIS-FACTORIAL HepG2 Assay for human CMV (Internal Marker) (AID 2282928); conditions: HepG2 CMV promoter reporter, transcription factor profiling; actives raise or lower the signal;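 also: endpoint acts as a background internal control marker rather than a target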
In short: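 Reporter transcripts from transfected HepG2 cells are isolated after 24 h of chemical dosing, reverse-transcribed and amplified. Fragments labeled with 6-FAM are cut with HpaI and quantified by capillary electrophoresis; DMSO defines baseline.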

[5] = ATG_DR4_LXR_CIS: Attagene CIS-FACTORIAL HepG2 Assay for human Liver X Receptor (LXR), DR4 submotif (AID 2282929); conditions: HepG2 Attagene DR4 cis-reporter, mRNA transcription; actives raise or lower the signal
In short: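 Transiently transfected HepG2 liver cells; cis-regulated reporters; 24 h dosing. RT-PCR plus CE read-out of reporter mRNA. DMSO baseline, bidirectional curve fitting.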

[6] = molecular target: Aryl hydrocarbon receptor (Homo sapiens) (UniProt P35869); test: ATG_Ahr_CIS: Attagene CIS-FACTORIAL HepG2 Assay for human Aryl Hydrocarbon Receptor (Ahr) (AID 2282930); conditions: HepG2 AhR cis-factorial reporter transcription; actives raise or lower the signal
In short: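 HepG2 cells transiently transfected with cis-element-driven multiplexed reporter transcription units; endogenous transcription factor activity measured as reporter mRNA 24 h after dosing. RT-PCR, 6-FAM labelling, HpaI digestion, capillary electrophoresis; bidirectional fitting versus DMSO baseline.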

[7] = ATG_AP_1_CIS: Attagene CIS-FACTORIAL HepG2 Assay for human Activator Protein 1 (AP-1) (AID 2282931); conditions: HepG2 Attagene cis-factorial AP-1 reporter mRNA; actives raise or lower the signal
In short: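 We transfected HepG2 cells transiently with a set of cis-regulated reporter transcription units, dosed them for 24 h, and quantified reporter mRNA via RT-PCR and capillary electrophoresis, scoring gain or loss of signal relative to DMSO.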

[8] = ATG_BRE_CIS: Attagene CIS-FACTORIAL HepG2 Assay for human Bone Morphogenetic Protein (BMP) Response Element (BRE) (AID 2282933); conditions: HepG2 BMP response element reporter, Attagene transcription factor profiling; actives raise or lower the signal
In short: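 A HepG2 multiplex reporter system measured inducible reporter mRNA 24 h post-dosing. Detection: RT-PCR, 6-FAM primer extension, HpaI digestion, capillary electrophoresis. Activity fitted bidirectionally relative to DMSO.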

[9] = molecular target: Retinoic acid receptor alpha (Homo sapiens) (UniProt P10276); test: ATG_DR5_RAR_CIS: Attagene CIS-FACTORIAL HepG2 Assay for human Retinoic Acid Receptor Alpha (RARE), DR5 submotif (AID 2282934); conditions: HepG2 Attagene cis-factorial RARE DR5 reporter, mRNA; actives raise or lower the signal;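 as to AC50: reporter responds to endogenous RAR alpha beta and gamma in HepG2 not RARA alone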
In short: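 HepG2 cells transiently transfected with multiplexed reporter units under cis (DR5 RARE) promoters, so endogenous transcription factor activity is measured. After 24 h compound exposure, reporter mRNA is quantified by RT-PCR with fluorescent labelling and capillary electrophoresis; bidirectional fitting versus DMSO.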

[10] = molecular target: Transcription factor E2F1 (Homo sapiens) (UniProt Q01094); test: ATG_E2F_CIS: Attagene CIS-FACTORIAL HepG2 Assay for human E2F Transcription Factor 1 (AID 2282935); conditions: HepG2 Attagene cis-reporter, E2F reporter RNA transcripts; actives raise or lower the signal
In short: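 First, HepG2 cells were transfected with reporter transcription units. Next, they were dosed for 24 h. Then RNA was isolated, converted to cDNA, PCR-amplified, FAM-labeled, HpaI-digested and analyzed by capillary electrophoresis.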

[11] = ATG_E_Box_CIS: Attagene CIS-FACTORIAL HepG2 Assay for human Enhancer Box (E-box) (AID 2282936); conditions: HepG2 E-box cis-reporter transcription, actives raise or lower the signal
In short: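 Endogenous transcription factor activity was sensed in human HepG2 liver cells through transfected cis-promoter reporter units. After 24 h of dosing, total RNA was reverse-transcribed and reporter cDNA resolved by capillary electrophoresis.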

[12] = ATG_M_61_CIS: Attagene CIS-FACTORIAL HepG2 Assay for M61 Transcription Factor (Internal Marker) (AID 2282937); conditions: HepG2 Attagene CIS-FACTORIAL M61 internal marker reporter; actives raise or lower the signal
In short: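 Multiplexed reporter mRNA assay, HepG2 human hepatoma cells, 24 h treatment. Signal: FAM-labelled, HpaI-digested RT-PCR fragments by CE. Fit: bidirectional, baseline DMSO.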

[13] = ATG_EGR_CIS: Attagene CIS-FACTORIAL HepG2 Assay for human Early Growth Response 1 (EGR1) (AID 2282938); conditions: HepG2 Attagene CIS-FACTORIAL EGR reporter mRNA; actives raise or lower the signal
In short: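 Multiplexed cis-reporter system in human hepatoma HepG2 cells, transiently transfected. Cells are dosed for 24 h; reporter transcripts are amplified, fluorescently tagged and sized by capillary electrophoresis, with DMSO as negative control.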

[14] = ATG_M_19_CIS: Attagene CIS-FACTORIAL HepG2 Assay for M19 Transcription Factor (Internal Marker) (AID 2282939); conditions: HepG2 Attagene CIS-FACTORIAL M19 internal marker reporter; actives raise or lower the signal
In short: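 Chemical-treated HepG2 (24 h) with MRTU constructs; reporter transcripts detected by fluorescent RT-PCR fragment analysis on capillary electrophoresis. Internal background marker, DMSO as baseline.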

[15] = ATG_ERE_CIS: Attagene CIS-FACTORIAL HepG2 Assay for Estrogen Response Element (ERE) (AID 2282940); conditions: HepG2 ERE cis-reporter, Attagene RNA transcript; actives raise or lower the signal
In short: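 Human liver cells (HepG2) bearing transiently transfected, promoter-regulated reporter units were exposed 24 h. Reporter mRNA induction was detected by capillary electrophoresis of labelled RT-PCR products and fitted bidirectionally to DMSO.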

[16] = ATG_Ets_CIS: Attagene CIS-FACTORIAL HepG2 Assay for human Erythroblast Transformation Specific (ETS) (AID 2282941); conditions: HepG2 ETS cis-reporter transcription, actives raise or lower the signal
In short: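 Bidirectional fit versus DMSO of reporter mRNA signal, detected by RT-PCR and capillary electrophoresis in HepG2 cells transiently transfected with cis-element reporters and dosed 24 h.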

[17] = molecular target: Hepatocyte nuclear factor 3-beta (Homo sapiens) (UniProt Q9Y261); test: ATG_FoxA2_CIS: Attagene CIS-FACTORIAL HepG2 Assay for human Forkhead box A2 (FOXA2) (AID 2282942); conditions: HepG2 cis-reporter transcription factor activity, 24 h; actives raise or lower the signal
In short: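 Multiplexed cis-element reporter assay in transiently transfected HepG2. Twenty-four hours post-dosing, RNA was reverse-transcribed, amplified, FAM-labelled, HpaI-digested and separated by CE. Activity gain or loss relative to DMSO.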

[18] = ATG_FoxO_CIS: Attagene CIS-FACTORIAL HepG2 Assay for human Forkhead box O (FoxO) (AID 2282943); conditions: HepG2 Attagene cis-reporter, FoxO element, mRNA; actives raise or lower the signal
In short: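 HepG2 cells transiently transfected with cis-promoter-driven multiple reporter transcription units; 24 h after chemical dosing, reporter mRNA quantified by RT-PCR, fluorescent primer extension, HpaI digestion and capillary electrophoresis. Bidirectional fitting versus DMSO baseline.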

[19] = ATG_GATA_CIS: Attagene CIS-FACTORIAL HepG2 Assay for human GATA Binding Protein (AID 2282944); conditions: HepG2 GATA cis-element reporter, Attagene multiplex mRNA; actives raise or lower the signal
In short: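 Transfected cis-reporter HepG2 cells were treated with chemicals for 24 hours. Total RNA was then converted to cDNA, amplified with reporter-specific primers and analysed by fluorescent capillary electrophoresis, using DMSO-treated wells as baseline.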

[20] = ATG_AP_2_CIS: Attagene CIS-FACTORIAL HepG2 Assay for human Activator Protein 2 (AP-2) (AID 2282932); conditions: HepG2 AP-2 cis-reporter, Attagene transcription factor profiling; actives raise or lower the signal
In short: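 Cells (HepG2) transfected with promoter-driven reporter constructs, treated 24 h. Total RNA reverse-transcribed, reporter cDNA PCR-amplified, FAM-labelled by primer extension, digested, resolved by capillary electrophoresis. Activity fitted both directions versus DMSO.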

Measured: AC50

Chain of CCAAT/enhancer-binding protein beta (Homo sapiens) (P17676 whole entry, looked up): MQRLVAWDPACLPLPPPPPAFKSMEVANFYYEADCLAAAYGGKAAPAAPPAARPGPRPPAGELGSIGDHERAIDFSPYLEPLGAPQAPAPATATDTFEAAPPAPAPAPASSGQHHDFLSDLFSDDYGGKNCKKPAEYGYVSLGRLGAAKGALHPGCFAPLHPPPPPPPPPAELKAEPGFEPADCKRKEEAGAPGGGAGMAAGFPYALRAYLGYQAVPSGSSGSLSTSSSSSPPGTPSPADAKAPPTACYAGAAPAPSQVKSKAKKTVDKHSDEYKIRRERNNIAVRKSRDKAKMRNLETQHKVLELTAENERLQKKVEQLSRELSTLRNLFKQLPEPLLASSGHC
Chain of Hepatocyte nuclear factor 3-beta (Homo sapiens) (Q9Y261 whole entry, looked up): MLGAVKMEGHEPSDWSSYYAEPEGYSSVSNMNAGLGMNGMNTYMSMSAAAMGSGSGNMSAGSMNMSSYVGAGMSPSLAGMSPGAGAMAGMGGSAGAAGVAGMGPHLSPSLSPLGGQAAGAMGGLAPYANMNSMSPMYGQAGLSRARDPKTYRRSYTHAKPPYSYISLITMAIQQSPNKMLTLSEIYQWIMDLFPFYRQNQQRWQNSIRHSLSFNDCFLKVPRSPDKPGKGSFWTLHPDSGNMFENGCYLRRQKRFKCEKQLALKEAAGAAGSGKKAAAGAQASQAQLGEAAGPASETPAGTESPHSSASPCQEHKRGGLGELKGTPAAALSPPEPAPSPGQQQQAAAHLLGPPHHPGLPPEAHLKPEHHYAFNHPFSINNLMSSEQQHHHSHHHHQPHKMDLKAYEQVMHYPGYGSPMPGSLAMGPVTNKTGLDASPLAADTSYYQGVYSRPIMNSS
Chain of Transcription factor E2F1 (Homo sapiens) (Q01094 whole entry, looked up): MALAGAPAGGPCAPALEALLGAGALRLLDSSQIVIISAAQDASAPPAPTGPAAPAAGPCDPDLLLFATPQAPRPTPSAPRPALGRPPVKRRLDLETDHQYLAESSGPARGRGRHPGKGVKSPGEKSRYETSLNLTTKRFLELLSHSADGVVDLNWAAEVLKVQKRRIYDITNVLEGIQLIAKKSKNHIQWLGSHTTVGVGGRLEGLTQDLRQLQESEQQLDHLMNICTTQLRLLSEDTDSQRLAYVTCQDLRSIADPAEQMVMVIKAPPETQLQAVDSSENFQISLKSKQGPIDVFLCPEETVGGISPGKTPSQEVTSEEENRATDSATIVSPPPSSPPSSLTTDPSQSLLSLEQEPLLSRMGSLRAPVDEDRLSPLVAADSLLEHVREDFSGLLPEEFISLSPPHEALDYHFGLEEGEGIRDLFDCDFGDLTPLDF
Chain of Retinoic acid receptor alpha (Homo sapiens) (P10276 whole entry, looked up): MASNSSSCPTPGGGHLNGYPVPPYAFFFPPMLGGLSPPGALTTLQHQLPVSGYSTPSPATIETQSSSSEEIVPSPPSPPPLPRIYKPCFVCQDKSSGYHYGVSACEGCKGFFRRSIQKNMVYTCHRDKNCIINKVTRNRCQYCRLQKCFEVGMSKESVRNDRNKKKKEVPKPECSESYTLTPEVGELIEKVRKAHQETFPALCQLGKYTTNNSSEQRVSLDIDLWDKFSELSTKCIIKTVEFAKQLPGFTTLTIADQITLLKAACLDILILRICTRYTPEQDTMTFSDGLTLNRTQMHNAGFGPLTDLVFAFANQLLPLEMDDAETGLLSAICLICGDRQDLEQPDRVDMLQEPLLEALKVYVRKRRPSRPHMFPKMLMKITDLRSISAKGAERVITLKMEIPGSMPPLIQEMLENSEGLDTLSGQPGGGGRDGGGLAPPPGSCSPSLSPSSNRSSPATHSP
Chain of Aryl hydrocarbon receptor (Homo sapiens) (P35869 whole entry, looked up): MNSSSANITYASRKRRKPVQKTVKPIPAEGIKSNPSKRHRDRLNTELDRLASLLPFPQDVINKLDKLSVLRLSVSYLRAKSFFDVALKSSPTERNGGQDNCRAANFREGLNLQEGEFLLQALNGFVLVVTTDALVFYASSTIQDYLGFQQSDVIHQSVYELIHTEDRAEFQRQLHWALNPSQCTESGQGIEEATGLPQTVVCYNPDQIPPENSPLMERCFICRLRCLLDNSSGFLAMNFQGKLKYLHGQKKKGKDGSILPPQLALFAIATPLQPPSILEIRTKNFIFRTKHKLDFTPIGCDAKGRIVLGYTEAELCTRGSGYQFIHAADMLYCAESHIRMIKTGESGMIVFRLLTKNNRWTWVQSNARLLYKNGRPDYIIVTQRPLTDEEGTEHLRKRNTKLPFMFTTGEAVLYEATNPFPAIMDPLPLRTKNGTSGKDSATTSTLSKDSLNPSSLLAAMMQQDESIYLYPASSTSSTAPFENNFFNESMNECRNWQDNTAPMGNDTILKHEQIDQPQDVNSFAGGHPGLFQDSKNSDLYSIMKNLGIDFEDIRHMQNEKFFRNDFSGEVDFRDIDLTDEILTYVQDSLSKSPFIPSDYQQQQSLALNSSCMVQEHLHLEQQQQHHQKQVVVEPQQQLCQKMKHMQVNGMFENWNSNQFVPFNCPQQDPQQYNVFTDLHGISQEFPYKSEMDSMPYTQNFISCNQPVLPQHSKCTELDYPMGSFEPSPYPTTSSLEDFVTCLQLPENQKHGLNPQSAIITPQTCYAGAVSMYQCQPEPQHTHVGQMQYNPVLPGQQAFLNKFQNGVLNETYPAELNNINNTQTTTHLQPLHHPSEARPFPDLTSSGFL

O=C(O)CCCC(=O)O
inactive: [1] | [2] | [3] | [4] | [5] | [6] | [7] | [8] | [9] | [10] | [11] | [12] | [13] | [14] | [15] | [16] | [17] | [18] | [19]

CCCCCCCCCCCC(C)=O
active: [4] 124 µM | [5] 136 µM | [7] 72.7 µM | [9] 69.4 µM | [15] 1.3 µM | [16] 160 µM | [18] 171 µM
inactive: [1] | [2] | [3] | [6] | [10] | [11] | [12] | [13] | [14] | [17] | [19]

CCC(C)(O)CCCC(C)C (configuration not stated)
inactive: [1] | [2] | [3] | [4] | [5] | [6] | [7] | [20] | [10] | [11] | [12] | [13] | [14] | [15] | [17] | [19]

CCCC(C)C(=O)OCC (configuration not stated)
inactive: [1] | [2] | [3] | [4] | [5] | [6] | [7] | [9] | [10] | [11] | [12] | [13] | [14] | [15] | [16] | [17] | [18] | [19]

O=C1CCCN1C1CCCCC1
inactive: [1] | [2] | [3] | [4] | [5] | [6] | [7] | [20] | [9] | [10] | [11] | [12] | [14] | [15] | [16] | [17] | [19]

COC(=O)c1ccccc1C
inactive: [1] | [2] | [3] | [4] | [5] | [6] | [7] | [8] | [9] | [10] | [11] | [12] | [13] | [14] | [15] | [17] | [18] | [19]

CC(Cl)COP(=O)(OCC(C)Cl)OCC(C)Cl (configuration not stated)
inactive: [1] | [2] | [3] | [4] | [5] | [6] | [20] | [8] | [9] | [10] | [11] | [12] | [13] | [14] | [15] | [16] | [17] | [18] | [19]

O=C(OCc1ccccc1)c1ccc(O)cc1
inactive: [2] | [3] | [4] | [5] | [6] | [7] | [20] | [9] | [10] | [12] | [14] | [16] | [17] | [18] | [19]
active: [1] 10.5 µM | [13] 93.4 µM | [15] 8.77 µM

C=CC(=O)OCCCCCCCCCC
inactive: [1] | [2] | [3] | [4] | [5] | [6] | [7] | [8] | [10] | [11] | [12] | [13] | [14] | [15] | [16] | [17] | [18] | [19]
active: [9] 46 µM

Cc1cc(=O)[nH]c(=O)[nH]1
inactive: [1] | [2] | [3] | [4] | [5] | [6] | [7] | [20] | [10] | [11] | [12] | [13] | [14] | [15] | [16] | [17] | [18] | [19]

Cc1ccc([N+](=O)[O-])cc1N
inactive: [1] | [2] | [3] | [4] | [5] | [7] | [20] | [10] | [11] | [12] | [13] | [14] | [15] | [16] | [17] | [18] | [19]
active: [6] 1.51 µM

Nc1nc(N)nc(-c2ccccc2)n1
inactive: [1] | [2] | [3] | [4] | [5] | [6] | [7] | [9] | [10] | [11] | [12] | [13] | [14] | [15] | [16] | [17] | [18] | [19]

O=C(O)c1ccc2c(c1)C(=O)OC2=O
inactive: [1] | [2] | [3] | [4] | [5] | [6] | [20] | [8] | [9] | [10] | [11] | [12] | [13] | [14] | [15] | [16] | [17] | [18] | [19]

CC1CC(=O)CC(C)(C)C1 (configuration not stated)
inactive: [1] | [2] | [3] | [4] | [5] | [6] | [7] | [20] | [9] | [10] | [11] | [12] | [13] | [14] | [15] | [16] | [17] | [19]

CC(C)C(=O)OCCc1ccccc1
inactive: [1] | [2] | [3] | [4] | [5] | [6] | [20] | [8] | [9] | [10] | [11] | [12] | [13] | [14] | [15] | [16] | [17] | [18] | [19]
